Results filed as inconclusive are left out. Entries that show only a call come without a potency. Calls of active or inactive are those of the source. Unless noted, calls come from the whole dose curve.
Tested on: not listed separately
Assay: Nuclear factor erythroid 2-related factor 2/antioxidant responsive element (Nrf2/ARE) small molecule agonists: qHTS cell viability counter screen in human keratinocytes (AID 1919968; active = well fitted cell-killing curve with a large enough effect in the repeat runs; note: nearly all actives have a fitted effect of over 55% in size)
Settings: KeratinoSens HaCaT ARE cells viability, CellTiter-Fluor, 24 h; series mostly up to 92.4 µM
In short: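 KeratinoSens HaCaT cells, 1,500/well, preincubated 5 h, then exposed to compounds in DMSO for 23 h at 37 C/5% CO2. Viability read as CellTiter-Fluor fluorescence after 1 h, in the same wells as the ARE-luciferase read.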

Structure (SMILES) | Potency | activity change, negative = cytotoxicity
CCCOC(=O)CC | inactive | 
C=CC(=O)N1CCOCC1 | inactive | 
C=CCOCC(O)CS(=O)(=O)O (stereo not given) | inactive | 
CCCCNCC | inactive | 
CCCC1CCC(=O)CC1 | inactive | 
CCC(C)COC(C)=O (stereo not given) | inactive | 
CCCNC(C)(C)COC(=O)c1ccccc1 | inactive | 
Cc1ccc(C#N)cc1 | inactive | 
Cc1nnc(SCC2=C(C(=O)O)N3C(=O)[C@@H](NC(=O)Cn4cnnn4)[C@H]3SC2)s1 | inactive | 
CCN(CC)CCNC(C(=O)OCCC(C)C)c1ccccc1 (stereo not given) | inactive | 
CCOC(=O)CC(C)C | inactive | 
CCCCCCCCCCCCC1CO1 (stereo not given) | inactive | 
O=C(O)/C=C(\CC(=O)O)C(=O)O | inactive | 
CCCCCCCCS(=O)(=O)O | inactive | 
CC(C)CCCCCOC(=O)CCCCC(=O)OCCCCCC(C)C | inactive | 
CCOc1ccc(NC(N)=O)cc1 | inactive | 
CC1(C)CC(O)CC(C)(C)N1[O] | inactive | 
CC(C)COC(=O)CCCCC(=O)OCC(C)C | inactive | 
O=C1NCC2(CCN(CCc3ccccc3)CC2)O1 | inactive | 
C=C(C)C(=O)OCC | inactive | 

Structure (SMILES) | Potency | activity change, negative = cytotoxicity
CC(CO)(CO)[N+](=O)[O-] | inactive | 
C=CCCCCCCCCCCCCCC |  | 5.7% [at 19 µM] (inactive)
OC(C#CCN1CCCC1)(c1ccccc1)c1ccccc1 | inactive | 
C=C(C)[C@@H]1CC=C(C)C(=O)C1 | inactive | 
CCC(C)N (stereo not given) | inactive | 
COC(C)=O | inactive | 
CCCCN1C[C@H](O)[C@@H](O)[C@H](O)[C@H]1CO | inactive | 
CC(=O)OCC(=O)NCCCOc1cccc(CN2CCCCC2)c1 | inactive | 
OC1CCCCC1c1ccccc1 (stereo not given) | inactive | 
CCCCCCCCCCC=O | inactive | 
CC(C)(C)CC(C)(C)N | inactive | 
C=CCCCCCCCCOC(C)=O | inactive | 
C[C@H](NC(CCc1ccccc1)C(=O)O)C(=O)N1CCC[C@H]1C(=O)O (stereo not given in full) | inactive | 
CC(N=C(NC#N)Nc1ccncc1)C(C)(C)C (stereo not given) | inactive | 
OCCC1CCCCN1 (stereo not given) | inactive | 
C[C@]12CCC(=O)C=C1CC[C@H]1[C@@H]3CC[C@](O)(C(=O)CO)[C@@]3(C)C[C@H](O)[C@@]12F | inactive | 
CCC(C)(CCC(C)C)C(=O)O (stereo not given) | inactive | 
COP(=O)(O)OP(=O)(O)OC | inactive | 
CCCC(=O)OC/C=C(\C)CCC=C(C)C | inactive | 
NNC(=O)CP(=O)(c1ccccc1)c1ccccc1 | inactive | 

Tested on: not listed separately
Assay: Nuclear factor erythroid 2-related factor 2/antioxidant responsive element (Nrf2/ARE) small molecule agonists: luciferase reporter gene qHTS assay in human keratinocytes (AID 1919969); note: nearly all actives have a fitted effect of over 35% in size; note: potency is the fitted concentration of half-maximal effect
Settings: KeratinoSens HaCaT ARE-luciferase, luminescence, 24 h; series mostly up to 92.4 µM

Structure (SMILES) | Potency | activity, positive = activation
CCCOC(=O)CC | inactive | 
C=CC(=O)N1CCOCC1 | inactive | 
C=CCOCC(O)CS(=O)(=O)O (stereo not given) | 0.196 µM (active) | 
CCCCNCC | inactive | 
CCCC1CCC(=O)CC1 | inactive | 
CCC(C)COC(C)=O (stereo not given) | inactive | 
CCCNC(C)(C)COC(=O)c1ccccc1 | inactive | 
Cc1ccc(C#N)cc1 | inactive | 
Cc1nnc(SCC2=C(C(=O)O)N3C(=O)[C@@H](NC(=O)Cn4cnnn4)[C@H]3SC2)s1 | inactive | 
CCN(CC)CCNC(C(=O)OCCC(C)C)c1ccccc1 (stereo not given) | inactive | 
CCOC(=O)CC(C)C | inactive | 
CCCCCCCCCCCCC1CO1 (stereo not given) | inactive | 
O=C(O)/C=C(\CC(=O)O)C(=O)O | inactive | 
CCCCCCCCS(=O)(=O)O | inactive | 
CC(C)CCCCCOC(=O)CCCCC(=O)OCCCCCC(C)C | 48.6 µM (active) | 
CCOc1ccc(NC(N)=O)cc1 | inactive | 
CC1(C)CC(O)CC(C)(C)N1[O] | inactive | 
CC(C)COC(=O)CCCCC(=O)OCC(C)C | inactive | 
O=C1NCC2(CCN(CCc3ccccc3)CC2)O1 | inactive | 
C=C(C)C(=O)OCC | inactive | 

Structure (SMILES) | Potency | activity, positive = activation
CC(CO)(CO)[N+](=O)[O-] | inactive | 
C=CCCCCCCCCCCCCCC |  | -0.484% [at 19 µM] (inactive)
OC(C#CCN1CCCC1)(c1ccccc1)c1ccccc1 | inactive | 
C=C(C)[C@@H]1CC=C(C)C(=O)C1 | inactive | 
CCC(C)N (stereo not given) | inactive | 
COC(C)=O | inactive | 
CCCCN1C[C@H](O)[C@@H](O)[C@H](O)[C@H]1CO | inactive | 
CC(=O)OCC(=O)NCCCOc1cccc(CN2CCCCC2)c1 | inactive | 
OC1CCCCC1c1ccccc1 (stereo not given) | inactive | 
CCCCCCCCCCC=O | inactive | 
CC(C)(C)CC(C)(C)N | inactive | 
C=CCCCCCCCCOC(C)=O | inactive | 
C[C@H](NC(CCc1ccccc1)C(=O)O)C(=O)N1CCC[C@H]1C(=O)O (stereo not given in full) | inactive | 
CC(N=C(NC#N)Nc1ccncc1)C(C)(C)C (stereo not given) | inactive | 
OCCC1CCCCN1 (stereo not given) | inactive | 
C[C@]12CCC(=O)C=C1CC[C@H]1[C@@H]3CC[C@](O)(C(=O)CO)[C@@]3(C)C[C@H](O)[C@@]12F | inactive | 
CCC(C)(CCC(C)C)C(=O)O (stereo not given) | inactive | 
COP(=O)(O)OP(=O)(O)OC | 24.3 µM (active) | 
CCCC(=O)OC/C=C(\C)CCC=C(C)C | inactive | 
NNC(=O)CP(=O)(c1ccccc1)c1ccccc1 | inactive | 

Molecular target: Gonadotropin-releasing hormone receptor (Homo sapiens) (UniProt P30968)
Assay: Human gonadotropin-releasing hormone receptor (GnRHR) small molecule agonists, calcium flux assay in GnRHR-HEK293 cells (AID 1920063); note: nearly all actives have a fitted effect of over 35% in size
Settings: calcium flux fluorescence, agonist mode; series mostly up to 57.6 µM
In short: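 HEK293 cells stably expressing human GnRHR were dye-loaded for 1 h at 37 C. Compound was added in agonist mode and fluorescence (Ex/Em 480/540) recorded kinetically for 3 min. Fifteen concentrations, triplicates.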

Chain of Gonadotropin-releasing hormone receptor (Homo sapiens) (P30968 whole entry, looked up): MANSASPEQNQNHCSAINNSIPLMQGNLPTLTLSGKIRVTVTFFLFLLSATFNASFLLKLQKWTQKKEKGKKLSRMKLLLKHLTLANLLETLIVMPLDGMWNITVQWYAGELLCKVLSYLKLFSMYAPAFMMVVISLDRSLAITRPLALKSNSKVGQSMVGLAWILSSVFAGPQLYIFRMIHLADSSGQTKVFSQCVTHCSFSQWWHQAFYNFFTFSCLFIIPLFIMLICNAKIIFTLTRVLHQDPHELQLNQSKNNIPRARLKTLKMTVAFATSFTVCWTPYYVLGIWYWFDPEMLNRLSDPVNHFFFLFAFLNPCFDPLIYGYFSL

Structure (SMILES) | Potency | activity change
CCCOC(=O)CC | inactive | 
C=CC(=O)N1CCOCC1 | inactive | 
C=CCOCC(O)CS(=O)(=O)O (stereo not given) | inactive | 
CCCCNCC | inactive | 
CCCC1CCC(=O)CC1 | inactive | 
CCC(C)COC(C)=O (stereo not given) | inactive | 
CCCNC(C)(C)COC(=O)c1ccccc1 | inactive | 
Cc1ccc(C#N)cc1 | inactive | 
Cc1nnc(SCC2=C(C(=O)O)N3C(=O)[C@@H](NC(=O)Cn4cnnn4)[C@H]3SC2)s1 | inactive | 
CCN(CC)CCNC(C(=O)OCCC(C)C)c1ccccc1 (stereo not given) | inactive | 
CCOC(=O)CC(C)C | inactive | 
CCCCCCCCCCCCC1CO1 (stereo not given) | inactive | 
O=C(O)/C=C(\CC(=O)O)C(=O)O | inactive | 
CCCCCCCCS(=O)(=O)O | inactive | 
CC(C)CCCCCOC(=O)CCCCC(=O)OCCCCCC(C)C | inactive | 
CCOc1ccc(NC(N)=O)cc1 | inactive | 
CC1(C)CC(O)CC(C)(C)N1[O] | inactive | 
CC(C)COC(=O)CCCCC(=O)OCC(C)C | inactive | 
O=C1NCC2(CCN(CCc3ccccc3)CC2)O1 | inactive | 
C=C(C)C(=O)OCC | inactive | 

Structure (SMILES) | Potency | activity change
CC(CO)(CO)[N+](=O)[O-] | inactive | 
C=CCCCCCCCCCCCCCC |  | 0.565% [at 11.8 µM, active compounds read high] (inactive)
OC(C#CCN1CCCC1)(c1ccccc1)c1ccccc1 | inactive | 
C=C(C)[C@@H]1CC=C(C)C(=O)C1 | inactive | 
CCC(C)N (stereo not given) | inactive | 
COC(C)=O | inactive | 
CCCCN1C[C@H](O)[C@@H](O)[C@H](O)[C@H]1CO | inactive | 
CC(=O)OCC(=O)NCCCOc1cccc(CN2CCCCC2)c1 | inactive | 
OC1CCCCC1c1ccccc1 (stereo not given) | inactive | 
CCCCCCCCCCC=O | inactive | 
CC(C)(C)CC(C)(C)N | inactive | 
C=CCCCCCCCCOC(C)=O | inactive | 
C[C@H](NC(CCc1ccccc1)C(=O)O)C(=O)N1CCC[C@H]1C(=O)O (stereo not given in full) | inactive | 
CC(N=C(NC#N)Nc1ccncc1)C(C)(C)C (stereo not given) | inactive | 
OCCC1CCCCN1 (stereo not given) | inactive | 
C[C@]12CCC(=O)C=C1CC[C@H]1[C@@H]3CC[C@](O)(C(=O)CO)[C@@]3(C)C[C@H](O)[C@@]12F | inactive | 
CCC(C)(CCC(C)C)C(=O)O (stereo not given) | inactive | 
COP(=O)(O)OP(=O)(O)OC | inactive | 
CCCC(=O)OC/C=C(\C)CCC=C(C)C | inactive | 
NNC(=O)CP(=O)(c1ccccc1)c1ccccc1 | inactive | 

— PubChem BioAssay (Tox21)
